The source of these data is PubChem BioAssay (Tox21).

Inconclusive results are not listed. The source made the active and inactive calls. Unless noted, calls follow the shape of the dose curve; as a rule, active = well fitted curve in the direction sought with a large enough effect in the repeat runs; inconclusive = weak or mixed curves; inactive = no such curve, though single readings can be large; an effect the other way counts as inactive or inconclusive.

Assay [1] in a line: qHTS assay to identify small molecule antagonists of the glucocorticoid receptor (GR) signaling pathway - cell viability counter screen (AID 720693). Also: nearly all actives have a fitted effect of over 55% in size.
Assay [2] is described as follows: qHTS assay for identifying genotoxic compounds that show differential cytotoxicity against isogenic chicken DT40 cell lines with known DNA damage response pathways - wild type cell line (AID 743012). Also: nearly all actives have a fitted effect of over 60% in size. Also: potency is read from the fitted curve at half-maximal effect. Put shortly: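 Using parental DT40 (300 cells/well), compounds delivered in DMSO incubate 40 h at 37 C/5% CO2. CellTiter-Glo reagent then stands 30 min at room temperature, and luminescence gives cell viability.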
In general terms: In qHTS, concentration-response curves come from the screen itself.

Assay [3] is described as follows: qHTS assay for identifying genotoxic compounds that show differential cytotoxicity against isogenic chicken DT40 cell lines with known DNA damage response pathways - Rev3 mutant cell line (AID 743014). Also: nearly all actives have a fitted effect of over 55% in size. Also: potency is read from the fitted curve at half-maximal effect.
Assay [4] can be described thus: qHTS assay for identifying genotoxic compounds that show differential cytotoxicity against isogenic chicken DT40 cell lines with known DNA damage response pathways - Rad54/Ku70 mutant cell line (AID 743015). Also: nearly all actives have a fitted effect of over 60% in size. Also: potency is read from the fitted curve at half-maximal effect.
A short description of assay [5]: qHTS assay to identify small molecule antagonists of the androgen receptor (AR) signaling pathway - cell viability counter screen (AID 743033; also: nearly all actives have a fitted effect of over 45% in size).
Assay [6] is described as follows: qHTS assay to identify small molecule antagonists of the thyroid receptor (TR) signaling pathway - cell viability counter screen (AID 743064). Also: nearly all actives have a fitted effect of over 50% in size. Put shortly: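 Fluorescence from CellTiter-Fluor, added after 23.5 h exposure at 37 °C, reported viability of GH3.TRE-Luc cells co-treated with compound and 1 nM T3. Measured in the same wells as the luciferase TR readout.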

A short description of assay [7]: qHTS assay to identify small molecule antagonists of the thyroid receptor (TR) signaling pathway (AID 743065). Also: series mostly up to about 70 µM; nearly all actives have a fitted effect of over 55% in size. Put shortly: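 Antagonism measured as loss of luciferase signal in GH3 cells stably carrying a TRE-luciferase reporter, co-treated with compound and T3 (1 nM final) for 23.5 h at 37 C. Viability was read in the same well by CellTiter-Fluor.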
Assay [8] concerns thyroid hormone receptor (rat, GH3 cells). Put plainly: qHTS assay to identify small molecule agonists of the thyroid receptor (TR) signaling pathway (AID 743066; calls by dose curve).
In assay [9] the target is Estrogen receptor (Homo sapiens) (UniProt P03372). As to the kind of experiment: qHTS assay to identify small molecule antagonists of the estrogen receptor alpha (ER-alpha) signaling pathway (AID 743069; active = well fitted curve in the direction sought with a large enough effect in the signal ratio in the repeat runs, not every such curve was filed as active; the % refers to the signal ratio). A digest of the protocol:
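Compound effects are measured against 17beta-estradiol stimulation in HEK293 cells with a UAS-controlled beta-lactamase reporter for ER-alpha. Exposure lasts 18 hr at 37C; LiveBLAzer B/G FRET substrate follows for 2 hr at room temperature.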

Assay [10] can be described thus: qHTS assay to identify small molecule antagonists of the estrogen receptor alpha (ER-alpha) signaling pathway - cell viability counter screen (AID 743074; calls by dose curve;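 also: HEK293 cells carrying ER-alpha-UAS-bla reporter stimulated with 17beta-estradiol; nearly all actives have a fitted effect of over 45% in size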).
For assay [11], the target named is Estrogen receptor (Homo sapiens) (UniProt P03372). Put plainly: qHTS assay to identify small molecule agonists of the estrogen receptor alpha (ER-alpha) signaling pathway (AID 743075; calls by dose curve).
Assay [12] in a line: qHTS assay to identify small molecule antagonists of the estrogen receptor alpha (ER-alpha) signaling pathway using the BG1 cell line (AID 743080; calls by dose curve;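 also: BG1 cells stimulated with 17beta-estradiol alongside compound; series mostly up to about 70 µM; nearly all actives have a fitted effect of over 25% in size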). Put shortly:
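BG1-Luc-4E2 cells (endogenous full-length ER-alpha, 4xERE luciferase) hormone-starved 5 days in charcoal-stripped FBS, plated 4,000/well for 24 h, then compound plus 17beta-estradiol for 21.5 h at 37 C; ONE-Glo luminescence read.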

Assay [13] can be described thus: qHTS assay to identify small molecule antagonists of the estrogen receptor alpha (ER-alpha) signaling pathway using the BG1 cell line - cell viability counter screen (AID 743081).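 Also: compound given together with 17beta-estradiol as the ER stimulus; series mostly up to about 70 µM; nearly all actives have a fitted effect of over 45% in size.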
Assay [14] deals with Aromatase (Homo sapiens) (UniProt P11511). As to the kind of experiment: qHTS assay to identify aromatase inhibitors (AID 743083). Also: series mostly up to about 70 µM; nearly all actives have a fitted effect of over 55% in size.
Assay [15] in a line: qHTS assay to identify aromatase inhibitors - cell viability counter screen (AID 743084).
A short description of assay [16]: qHTS assay to identify small molecule antagonists of the androgen receptor (AR) signaling pathway using the MDA cell line - cell viability counter screen (AID 743041; also: nearly all actives have a fitted effect of over 45% in size). Put shortly:
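R1881-driven MDA-kb2 AR-luc cells, 3,000/well, were dosed with library compounds for 16 h; cell health came from CellTiter-Fluor fluorescence in the reporter wells.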

Assay [17] concerns the target Estrogen receptor (Homo sapiens) (UniProt P03372). Put plainly: qHTS assay to identify small molecule agonists of the estrogen receptor alpha (ER-alpha) signaling pathway using the BG1 cell line (AID 743079). Also: nearly all actives have a fitted effect of over 20% in size.
Assay [18] deals with Androgen receptor (Homo sapiens) (UniProt P10275). Put plainly: qHTS assay to identify small molecule agonists of the androgen receptor (AR) signaling pathway using the MDA cell line (AID 743040; also: nearly all actives have a fitted effect of over 20% in size). Put shortly:
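After a 5 h incubation at 37C and 0% CO2, MDA-kb2 reporter cells were dosed with compounds in DMSO and kept 16 h under the same conditions. Luciferase activity was then read as luminescence with ONE-Glo.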

Assay [19] shares this target. Put plainly: qHTS assay to identify small molecule antagonists of the androgen receptor (AR) signaling pathway using the MDA cell line (AID 743042; also: nearly all actives have a fitted effect of over 55% in size). A digest of the protocol:
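Antagonist mode: compounds plus R1881 agonist added to MDA-kb2 AR-luc cells, incubated 16 h at 37C. Luciferase reporter luminescence quantified, with multiplexed CellTiter-Fluor readout for cell viability.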

For assay [20] the target is unchanged. Put plainly: qHTS assay to identify small molecule agonists of the androgen receptor (AR) signaling pathway (AID 743036; active = well fitted activation curve with a large enough effect in the signal ratio in the repeat runs, with a control signal flat, not every such curve was filed as active; the % refers to the signal ratio). A digest of the protocol: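 Fluorescence from a beta-lactamase FRET substrate served as read-out in AR-UAS-bla GripTite HEK293 cells. Cells were treated with DMSO-dissolved compounds for 16 h at 37C, then with LiveBLAzer B/G substrate for 2 h at room temperature.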

Sequence of Androgen receptor (Homo sapiens) (P10275 whole entry, looked up): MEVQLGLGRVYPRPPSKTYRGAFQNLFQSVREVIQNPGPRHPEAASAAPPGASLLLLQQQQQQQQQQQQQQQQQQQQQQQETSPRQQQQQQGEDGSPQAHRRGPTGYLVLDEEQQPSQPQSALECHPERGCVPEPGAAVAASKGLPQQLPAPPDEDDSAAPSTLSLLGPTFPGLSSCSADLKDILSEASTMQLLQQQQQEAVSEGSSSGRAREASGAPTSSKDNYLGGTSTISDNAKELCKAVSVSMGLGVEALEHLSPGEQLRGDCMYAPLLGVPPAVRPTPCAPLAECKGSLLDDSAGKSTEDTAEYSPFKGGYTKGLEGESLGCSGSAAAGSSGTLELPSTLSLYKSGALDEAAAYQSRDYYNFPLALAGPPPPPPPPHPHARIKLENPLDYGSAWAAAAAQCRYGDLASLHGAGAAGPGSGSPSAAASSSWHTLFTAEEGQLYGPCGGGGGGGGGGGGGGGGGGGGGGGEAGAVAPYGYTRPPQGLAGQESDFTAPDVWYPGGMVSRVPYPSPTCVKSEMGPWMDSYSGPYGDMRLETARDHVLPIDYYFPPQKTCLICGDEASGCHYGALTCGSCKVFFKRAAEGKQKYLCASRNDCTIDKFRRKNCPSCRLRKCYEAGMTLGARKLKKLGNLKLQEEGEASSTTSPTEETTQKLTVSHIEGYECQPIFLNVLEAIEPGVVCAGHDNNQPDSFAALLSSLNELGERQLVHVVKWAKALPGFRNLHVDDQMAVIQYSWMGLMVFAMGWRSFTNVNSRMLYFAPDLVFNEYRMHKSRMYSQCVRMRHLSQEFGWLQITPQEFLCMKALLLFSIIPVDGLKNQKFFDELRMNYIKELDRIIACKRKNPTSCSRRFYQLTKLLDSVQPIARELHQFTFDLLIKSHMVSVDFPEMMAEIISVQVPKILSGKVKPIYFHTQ
Sequence of Estrogen receptor (Homo sapiens) (P03372 whole entry, looked up): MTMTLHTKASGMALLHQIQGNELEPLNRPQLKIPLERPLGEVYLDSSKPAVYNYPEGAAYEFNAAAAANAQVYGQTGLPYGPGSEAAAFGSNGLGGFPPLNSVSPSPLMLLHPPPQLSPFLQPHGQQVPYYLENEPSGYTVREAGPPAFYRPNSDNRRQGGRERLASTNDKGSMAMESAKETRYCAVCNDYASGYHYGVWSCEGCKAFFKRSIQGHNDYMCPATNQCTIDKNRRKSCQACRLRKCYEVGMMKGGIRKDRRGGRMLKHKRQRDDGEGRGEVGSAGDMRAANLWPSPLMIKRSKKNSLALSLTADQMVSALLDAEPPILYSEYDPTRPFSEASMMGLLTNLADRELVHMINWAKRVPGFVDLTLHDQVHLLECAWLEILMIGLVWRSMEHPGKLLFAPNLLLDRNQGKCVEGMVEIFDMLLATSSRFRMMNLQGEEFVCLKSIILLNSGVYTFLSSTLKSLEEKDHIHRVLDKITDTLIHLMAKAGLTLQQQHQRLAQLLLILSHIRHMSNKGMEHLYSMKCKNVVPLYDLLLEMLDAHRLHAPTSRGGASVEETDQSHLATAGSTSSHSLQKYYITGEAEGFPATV
Sequence of Aromatase (Homo sapiens) (P11511 whole entry, looked up): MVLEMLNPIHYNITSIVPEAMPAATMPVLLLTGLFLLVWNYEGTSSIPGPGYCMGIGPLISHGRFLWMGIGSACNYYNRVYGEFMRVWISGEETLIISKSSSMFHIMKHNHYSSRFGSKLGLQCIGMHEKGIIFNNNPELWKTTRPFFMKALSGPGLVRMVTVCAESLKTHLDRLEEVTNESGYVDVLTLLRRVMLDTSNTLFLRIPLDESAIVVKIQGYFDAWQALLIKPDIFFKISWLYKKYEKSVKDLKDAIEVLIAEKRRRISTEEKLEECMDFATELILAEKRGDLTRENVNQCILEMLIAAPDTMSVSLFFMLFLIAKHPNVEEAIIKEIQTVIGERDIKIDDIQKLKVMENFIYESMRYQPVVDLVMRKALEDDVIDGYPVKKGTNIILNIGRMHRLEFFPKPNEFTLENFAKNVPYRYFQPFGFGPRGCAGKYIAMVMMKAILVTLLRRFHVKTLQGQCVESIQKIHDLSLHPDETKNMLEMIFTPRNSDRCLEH

Turning to `CN(C)CCCCl`, the compound was called inactive in assay [1], in assay [5], in assay [8], in assay [9], in assay [10] and in assay [12]. In assay [14], the outcome was inactive. Also, the Potency entry in assay [2], in [3], in assay [4], in [6], in assay [7] and in assay [11] was “inactive” throughout. For the same compound, the Potency entry in assay [13] and in assay [15] was “inactive” in each case.
With `CO/N=C(/C(=O)N[C@@H]1C(=O)N2C(C(=O)[O-])=C(C[n+]3ccn4ncccc43)CS[C@H]12)c1nsc(N)n1`, the call in [1], in assay [5], in [9], in [10], in [12] and in [14] was inactive. Also, the Potency result in [2], in assay [3], in [4], in assay [16], in assay [11] and in [17] was “inactive” each time. The Potency entry in assay [13] and in assay [15] was “inactive” in each case.
Take `Cc1c(C(=O)c2c[nH]n(C)c2=O)ccc(S(C)(=O)=O)c1C1=NOCC1`: the call in assay [1], in assay [19], in [8], in [10], in [12] and in assay [14] was inactive. Moreover, the Potency entry in assay [2], in assay [3], in assay [4], in [18], in assay [16] and in [6] was “inactive” in each case. The Potency entry in [7], in assay [11], in [17], in assay [13] and in assay [15] was “inactive” each time.
As for `CCOC(CN1CCN(CC(C)C(=O)c2ccccc2)CC1)c1ccccc1` (configuration not stated), the result in assay [1], in [5], in assay [8] and in [10] was inactive. For the same compound, the Potency in [2] is 10.6 µM (active); in [3], 13.3 µM (active); in assay [4], 18.8 µM (active). For the same compound, the Potency result in assay [13] and in assay [15] was “inactive” in each case.
As for `COC(C)(OC)OC`, the compound was called inactive in [1], in [20], in assay [19], in assay [8], in [12] and in assay [14]. The Potency result in assay [2], in assay [3], in assay [4], in assay [18], in [16] and in [6] was “inactive” in each case. Also, the Potency entry in assay [7], in [11], in [17], in assay [13] and in assay [15] was “inactive” throughout.
Take `COc1ccc(CCO)cc1`: the compound was classed as inactive in assay [1], in [20], in [19], in assay [8], in assay [10] and in [14]. Moreover, the Potency result in [2], in assay [3], in assay [4], in [18], in [16] and in [6] was “inactive” throughout. For the same compound, the Potency result in [13] and in assay [15] was “inactive” throughout.
For `CCNC(=O)NCc1cccc(Cl)c1`, the compound was classed as inactive in [1], in assay [5], in [8], in [9], in [10] and in assay [12]. The result in assay [14] was inactive. Also, the Potency entry in [2], in assay [3], in [4], in [16], in [7] and in [11] was “inactive” in each case. The Potency result in assay [17], in assay [13] and in assay [15] was “inactive” each time.
As for `CC/C=C\CCOC(=O)c1ccccc1O`, the result in assay [1], in [5], in assay [8], in [9], in assay [10] and in [12] was inactive. Also, in [14], the outcome was inactive. Besides, the Potency entry in [2], in assay [4], in assay [16], in assay [6], in assay [7] and in assay [11] was “inactive” in each case. The Potency entry in assay [17], in [13] and in [15] was “inactive” each time.
As for `CC(C)(C)NC[C@H](O)COc1cccc2c1CCCC2=O`, the outcome in assay [1], in assay [8], in [9], in assay [10], in assay [12] and in assay [14] was inactive. The Potency entry in [2], in assay [3], in assay [4], in [16], in [6] and in assay [11] was “inactive” each time. For the same compound, the Potency entry in [17], in [13] and in assay [15] was “inactive” each time.
`CCCCCC/C=C/C(=O)OC`: the compound was classed as inactive in assay [1], in [5], in assay [8], in assay [10] and in assay [14]. For the same compound, the Potency entry in [2], in assay [3], in assay [16], in assay [6], in assay [7] and in assay [13] was “inactive” in each case. Besides, the Potency entry in assay [15] is “inactive”.
Regarding `O/N=C/C=N/O`, the outcome in assay [1], in assay [5], in assay [8], in [10] and in assay [14] was inactive. Moreover, the Potency entry in assay [2], in [4], in assay [16], in assay [6], in assay [13] and in [15] was “inactive” in each case.
On to `CCCCCC(C)O` (configuration not stated), for which the call in assay [1], in assay [5], in [8], in assay [9], in assay [10] and in assay [12] was inactive. In addition, the compound was called inactive in assay [14]. In addition, the Potency result in assay [2], in assay [4], in [16], in [6], in assay [7] and in assay [11] was “inactive” throughout. Besides, the Potency result in [17], in [13] and in [15] was “inactive” each time.
